# Paper PMC4336329 (PLoS ONE, 2015)
# The campaign covered roughly 310,000 compounds. About 14,000 (4.5%) showed an effect of 50% or more. The effect is printed as a negative number. The full list was thinned out, with strong results kept by preference.
# Target: human ether-à-go-go-related gene (hERG) potassium channel (human, UniProt Q12809)
# Assay: primary screen, population patch clamp on CHO cells stably expressing hERG; higher = less effect of the substance
# 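Also: peak tail current of the secondary pulse compared with the same well before compound.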
# Sequence of human ether-à-go-go-related gene (hERG) potassium channel (Q12809 whole entry, looked up): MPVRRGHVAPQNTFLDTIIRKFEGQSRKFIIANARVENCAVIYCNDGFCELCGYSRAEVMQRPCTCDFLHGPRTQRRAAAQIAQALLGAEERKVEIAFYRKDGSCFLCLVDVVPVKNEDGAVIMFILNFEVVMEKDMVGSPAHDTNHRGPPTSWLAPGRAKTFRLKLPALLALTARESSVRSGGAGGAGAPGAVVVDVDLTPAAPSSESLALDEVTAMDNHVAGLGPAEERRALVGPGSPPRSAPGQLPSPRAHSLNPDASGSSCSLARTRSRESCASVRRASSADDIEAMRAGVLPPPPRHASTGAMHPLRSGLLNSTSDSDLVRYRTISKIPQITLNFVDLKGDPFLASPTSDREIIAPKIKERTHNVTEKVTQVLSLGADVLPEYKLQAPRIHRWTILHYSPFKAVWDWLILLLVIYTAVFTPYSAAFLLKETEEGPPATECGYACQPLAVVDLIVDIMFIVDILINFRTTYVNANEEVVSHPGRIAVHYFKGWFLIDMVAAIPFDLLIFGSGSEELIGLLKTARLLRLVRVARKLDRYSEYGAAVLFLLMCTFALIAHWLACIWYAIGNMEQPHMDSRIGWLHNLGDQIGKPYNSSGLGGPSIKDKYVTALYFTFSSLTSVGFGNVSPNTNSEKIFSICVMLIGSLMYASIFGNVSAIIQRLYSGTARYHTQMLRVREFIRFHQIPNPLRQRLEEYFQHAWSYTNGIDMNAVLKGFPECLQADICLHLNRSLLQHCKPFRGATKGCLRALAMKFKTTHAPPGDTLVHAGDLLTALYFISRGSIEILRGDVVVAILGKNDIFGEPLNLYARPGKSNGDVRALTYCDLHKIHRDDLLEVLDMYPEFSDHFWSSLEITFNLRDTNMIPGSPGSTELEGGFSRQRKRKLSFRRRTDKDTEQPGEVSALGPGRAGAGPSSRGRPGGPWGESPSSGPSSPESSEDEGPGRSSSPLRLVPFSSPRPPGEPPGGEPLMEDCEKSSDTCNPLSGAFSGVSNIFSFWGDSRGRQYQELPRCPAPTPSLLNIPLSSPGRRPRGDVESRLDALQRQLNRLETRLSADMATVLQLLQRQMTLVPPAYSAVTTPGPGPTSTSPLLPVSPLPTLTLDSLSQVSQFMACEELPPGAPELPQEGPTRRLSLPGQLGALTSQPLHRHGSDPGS
row,SMILES,"hERG current change (%, negative = inhibition) at 10uM"
1,CCOC(=O)c1cnc2ccccc2c1Nc1cc(C(=O)O)ccc1C,14.9%
2,COc1ccc(NC(=O)NCCN2CCN(c3cc(OC)ccc3OC)CC2)cc1,-2.75%
3,Cc1ccccc1Cn1c(CN2CCc3ccccc3C2)nc2c1c(=O)n(C)c(=O)n2C,-15.9%
4,Cc1nc(N2CCN(C)CC2)c2c3c(sc2n1)CCCC3,-11.4%
5,COc1ccccc1C(=O)Nc1ccnn1C1CCN(C/C=C/c2ccccc2)CC1,-78.9%
6,CCCCCCCCOC(=O)c1nc(Cl)c(Cl)c(N)c1Cl,-66.3%
7,Cc1cc(=O)[nH]c(SCC(=O)N(CCC#N)c2ccccc2)c1C#N,15.3%
8,CN1CCN(Cc2nc3ccccc3c(=O)n2Cc2nc(-c3ccccc3F)cs2)CC1,-71%
9,COc1ccc(NC2CCCN(Cc3cccc4cnccc34)C2)cc1 (stereo not shown),-18.5%
10,CCC(=NCCN1CCOCC1)c1c(O)n(C2CCCCC2)c(=O)[nH]c1=O,-6.76%
11,c1ccc2c(c1)OCCOCCOCCO2,10%
12,OC(CCc1ccncc1)COc1ccccc1 (stereo not shown),3.52%
13,COc1ccc(CNCC(O)(c2ccccc2)c2ccc(Cl)cc2)cc1 (stereo not shown),-68.8%
14,CN1C[C@@H]2C(c3ccc(Cl)nc3)C3(c4ccccc4)CC2(C3)[C@H]1c1ccccc1 (stereo partly shown),-43.1%
15,Cc1ccc(N)c(C(=O)CCCCC(=O)O)c1,7.01%
16,CC(C)(C)c1ccccc1NC(=O)CN1C(=O)NC2(CCCC2)C1=O,1.01%
17,Cn1c(CN2CCCC2)nc2cc(NC(=O)c3ccco3)ccc21,7.42%
18,COc1ccc(-c2c(C(F)(F)F)oc3cc(OCC(=O)Nc4ccccc4C(F)(F)F)ccc3c2=O)cc1OC,4.91%
19,CC(C)(C)c1ccc(C(=O)NCc2ccc(Cl)cc2)cc1,12.6%
20,CCN(CC)S(=O)(=O)c1cccc(NC(=O)c2cncc(Br)c2)c1,-69.9%
21,CSc1ccccc1NC(=O)CN1CCN(Cc2ccccc2)CC1,-66.3%
22,CCN(CC)S(=O)(=O)c1ccc(Cl)c(C(=O)NC2CCN(Cc3ccccc3)CC2)c1.Cl,-28.8%
23,COc1coc(C(O)CN)cc1=O (stereo not shown),4.57%
24,CCCS(=O)(=O)Nc1cccc(-c2cn3c(n2)SCC3)c1,-14.1%
25,O=C(c1ccccn1)N1CCCC(N2CCN(c3ccc(F)cc3)CC2)C1 (stereo not shown),-37.2%
26,COc1cccc(C(=O)NCC2CCN(c3ccc(S(=O)(=O)N4CCOCC4)cc3)CC2)c1,-22.9%
27,CCCc1cc(=O)[nH]c(SCC(=O)Nc2nc3ccc(OCC)cc3s2)n1,22.8%
28,O=C(CNC(=O)/C(=C\c1ccc(Br)cc1)NC(=O)c1ccccc1)OCc1ccccc1,-59.9%

row,SMILES,"hERG current change (%, negative = inhibition) at 10uM"
1,CCCNC(=O)NC(=O)CSc1nnc(-c2ccncc2)n1CC,11.6%
2,Cl.Clc1ccc2nc3c(c(-c4ccccc4)c2c1)CNCC3,-37.3%
3,COc1ccccc1N1CCN(S(=O)(=O)c2ccc3c(c2)oc(=O)n3C)CC1,26%
4,CC(=O)N1CCN(C(=O)c2ccc(-n3c(C)ccc3C)cc2)CC1,-1.54%
5,CCN(CC(=O)Nc1cc(OC)ccc1OC)Cc1nc2ccccc2c(=O)[nH]1,-8.33%
6,O=S(=O)(Nc1ccc(Br)cc1)c1cccc(NC(=S)NCCN2CCOCC2)c1,3.16%
7,CCC(=O)Nc1cccc(C(=O)/C=C/c2cccs2)c1,-3.34%
8,S=C(Nc1ccccc1)N1CCN(C2CCCCC2)CC1,-2.89%
9,CCCNC(=O)COc1ccc2c(=O)c(Oc3ccccc3F)coc2c1,-61.6%
10,CC(Oc1cccc(Cl)c1)C(=O)Nc1cc(S(=O)(=O)N2CCOCC2)ccc1N1CCCCC1 (stereo not shown),8.44%
11,COc1ccc(NC(=S)N2CCC(C(=O)c3ccc(C)cc3)CC2)c(OC)c1,24.7%
12,CCN(Cc1ccccc1)S(=O)(=O)c1ccc(C(=O)N(CCCN(C)C)c2nc3cc(C)cc(C)c3s2)cc1.Cl,-4.15%
13,O=C(Nc1ccc(-n2cccn2)cc1)C1CCN(Cc2ccccn2)CC1,-16.7%
14,CC(=O)c1sc(NC(=O)c2cc(S(=O)(=O)N3CCOCC3)ccc2F)nc1C,-1.54%
15,COc1cc(/C=N/NS(=O)(=O)c2ccc(C)c([N+](=O)[O-])c2)cc([N+](=O)[O-])c1O,18.1%
16,Cc1cc(C)cc(N(CC(=O)Nc2ccc(C(F)(F)F)cc2)S(=O)(=O)c2c(C)[nH]c(=O)[nH]c2=O)c1,-88%
17,Cn1ncc2c(Nc3ccc(O)cc3)nc(Cl)nc21,5.53%
18,O=C(CN1CCN(Cc2ccccc2)CC1)NC(=O)NC1CCCCC1,-46.3%
19,CC1=C(C(=O)OCc2ccccc2)C(c2ccccc2-c2ccccc2)NC(=O)N1CCCCCC(=O)O (stereo not shown),-63.1%
20,CCC(C)(C(=O)NC1CCCCC1)N(Cc1ccco1)C(=O)CC1NC(=O)NC1=O (stereo not shown),5.88%
21,O=C(CCCn1c(SCC(=O)c2ccc(Cl)cc2)nc2ccccc2c1=O)NCc1ccco1,3.21%
22,COc1ccc(C(=O)c2ccccc2Cl)cc1,-34.5%
23,CC(CNC(=O)C(C)C)NC(=O)C(C)C (stereo not shown),7.92%
24,COc1cccc(CNC(=O)C(=O)N2CCC3(CC2)OCCN3S(=O)(=O)c2ccc(C)cc2)c1,-57%
25,CCOc1ccc(N2C(=O)CC(NCCNc3ccc(C(=O)c4cccs4)cc3)C2=O)cc1 (stereo not shown),-71.5%
26,Cc1ccc(S(=O)(=O)N2c3ccccc3NC(=O)CC2C)cc1 (stereo not shown),10.5%
27,COC(=O)C1=C(N)Oc2cc(C)n(CC3CCCO3)c(=O)c2C1c1ccc(Cl)c(Cl)c1 (stereo not shown),3.95%
